Assay outcomes deposited in PubChem BioAssay by Bradner/Qi Labs at DFCI.
The sample as a whole holds a higher share of hits than the screen did.
CBX7 AlphaScr: blocks human CBX7 binding to H3K27me3 peptide | hit rate 1.1% among 66,000 | O95931 | AID 1224903 | normalised signal (fraction of DMSO) (concentration not given with the values) | AlphaScreen His6-CBX7 / biotin-H3K27me3 peptide binding; hits give low values; in the data active means normalised signal below about 0.5
Target sequence (O95931 whole entry, looked up): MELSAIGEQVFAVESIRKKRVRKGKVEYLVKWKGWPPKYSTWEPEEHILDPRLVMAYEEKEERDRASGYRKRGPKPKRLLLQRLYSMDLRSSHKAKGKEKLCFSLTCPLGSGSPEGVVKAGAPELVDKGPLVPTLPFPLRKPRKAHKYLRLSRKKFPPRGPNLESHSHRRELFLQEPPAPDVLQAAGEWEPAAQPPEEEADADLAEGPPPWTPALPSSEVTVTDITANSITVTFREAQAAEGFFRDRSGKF
Numbers without * were called inactive.

Cc1nnc(NC(=O)c2ccc(S(=O)(=O)N3CCOCC3)cc2)o1 was read as CBX7 AlphaScr 0.51.
For CC(C)c1ccc(C(c2ccccc2)N2CCN(C(=O)CCc3c[nH]c4ccccc34)CC2)cc1 (stereo unspecified) the results were CBX7 AlphaScr 0.59.
Screening CC(=O)Nc1ccc(-n2c(/C=C\c3ccc(F)c(F)c3)nc3ccccc3c2=O)cc1 returned CBX7 AlphaScr 1.1.
CC(C)(C)c1ccc2c(c1)N(CC(=O)NCc1cccs1)C(=O)CO2 was read as CBX7 AlphaScr 0.19*.
O=C(Nc1ccc(F)cc1F)c1cc(C2CC2)on1 was read as CBX7 AlphaScr 1.
For Cc1ccc(-c2nnc(Nc3ccc4c(c3)ncn4C)c3ccccc23)cc1 the results were CBX7 AlphaScr 0.58.
Screening CCCNC(=O)Cn1cnc2sc(C(=O)N(C)CCc3ccccn3)c(C)c2c1=O returned CBX7 AlphaScr 1.
Screening Cc1cc(N2CCCCC2)nc2ccc(NC(=O)c3ccncc3)cc12 returned CBX7 AlphaScr 0.82.
CC(=O)Nc1ccc(Nc2nc(-c3cc4ccccc4o3)cs2)cc1 was read as CBX7 AlphaScr 0.79.
`O=C(O)c1nccnc1C(=O)Nc1ccc(Cl)cc1` gave CBX7 AlphaScr 0.75.
For CCOC(=O)c1cnc2ccc(OCC)cc2c1Nc1ccc(C)c(C)c1 the results were CBX7 AlphaScr 1.2.
`CC1CCN(S(=O)(=O)c2ccc(C(=O)Nc3nnc(-c4cccs4)o3)cc2)CC1` gave CBX7 AlphaScr 0.85.
Screening COc1ccc(NC(=O)CNC(=O)c2cn(-c3ccccc3OC)c(=O)c3ccccc23)cc1OC returned CBX7 AlphaScr 1.1.
`c1ccc(Oc2ccc(-c3[nH]c(-c4ccccc4)nc3-c3ccccc3)cc2)cc1` gave CBX7 AlphaScr 0.47*.
Cc1ccccc1OCc1nc(C#N)c(N2CCCCCC2)o1 was read as CBX7 AlphaScr 0.47*.
`CCOC(=O)Cc1csc(NC(=O)COc2cc(C)ccc2C(C)C)n1` gave CBX7 AlphaScr 1.1.
Cc1nc(Oc2ccc(F)cc2)c(C(=O)NCc2ccccc2Cl)c(C)c1Cl was read as CBX7 AlphaScr 1.1.
O=S(=O)(c1ccc(F)cc1)c1nc(-c2cccs2)oc1SCc1ccccc1F was read as CBX7 AlphaScr 0.9.
For COc1ccccc1C(=O)Nc1cc(-c2nc3cc(C(C)C)ccc3o2)ccc1Cl the results were CBX7 AlphaScr 1.2.
CCN(CCCNC(=O)CCn1c(=O)[nH]c2ccccc2c1=O)c1cccc(C)c1 was read as CBX7 AlphaScr 1.
Screening CC1CCCCN1S(=O)(=O)c1ccc(C(=O)Nc2nc(-c3ccncc3)cs2)cc1 (stereo unspecified) returned CBX7 AlphaScr 1.
For COc1ccc(-c2c(C)nn3c(NCc4ccc(F)cc4)cc(C)nc23)cc1OC the results were CBX7 AlphaScr 0.89.
Cc1ccc(N2CC(C(=O)Nc3cccc(Br)c3)CC2=O)cc1 (stereo unspecified) was read as CBX7 AlphaScr 1.
`COc1ccc(-c2c(C)nn3c(NCc4ccccn4)cc(C)nc23)cc1OC` gave CBX7 AlphaScr 0.39*.
For Cc1cc(C)c(OCC(O)Cn2cnc3ccccc32)c(C)c1 (stereo unspecified) the results were CBX7 AlphaScr 0.48*.
Screening Cc1ccc(-c2nnc(Nc3ccc(Cl)cc3)c3ccccc23)cc1S(=O)(=O)NCCO returned CBX7 AlphaScr 0.82.
Screening O=C(Nc1nnc(-c2ccc(Cl)s2)o1)c1ccc(S(=O)(=O)N2CCCCC2)cc1 returned CBX7 AlphaScr 0.16*.
Screening CCCc1nc(Nc2nc3ccccc3o2)ncc1C(=O)OCC returned CBX7 AlphaScr 1.1.
`COc1ccc2c(c1)c(CC(=O)Nc1ccccn1)c(C)n2C(=O)c1ccc(Cl)cc1` gave CBX7 AlphaScr 0.41*.
Screening CCOC(=O)c1[nH]cnc1C(=O)Nc1ccccc1 returned CBX7 AlphaScr 1.
For CCN(CCCNC(=O)c1ccc2nc(N3CCC(C)CC3)sc2c1)Cc1ccccc1 the results were CBX7 AlphaScr 1.3.
`COc1cc(Cl)c(C)cc1NC(=O)c1cc2c(-c3ccccc3F)nn(C)c2s1` gave CBX7 AlphaScr 1.1.
CC1=Nc2cc(C(=O)NCCN(C)C)ccc2Sc2ccc(Br)cc21 was read as CBX7 AlphaScr 1.1.
Screening COc1ccc(OCCCn2c(C3CC(=O)N(c4cc(C)ccc4C)C3)nc3ccccc32)cc1 (stereo unspecified) returned CBX7 AlphaScr 0.99.
`Cc1cc2c(cc1C)C(c1cccc(C(F)(F)F)c1)CC(=O)N2` (stereo unspecified) gave CBX7 AlphaScr 1.
For COc1cccc(-c2nc(C(=O)NC(C)CCc3ccccc3)c(C)o2)c1 (stereo unspecified) the results were CBX7 AlphaScr 1.
Screening CCc1ccccc1NC(=O)c1cccc2c1C(=O)N(c1ccc(OC)cc1)C2 returned CBX7 AlphaScr 0.14*.
COc1cccc(CN2C(=O)CN(C3CCCCC3)C(=O)C2c2ccc(N(C)C)cc2)c1 (stereo unspecified) was read as CBX7 AlphaScr 0.76.
Screening O=C(Nc1ccccn1)c1nc[nH]c1C(=O)O returned CBX7 AlphaScr 0.3*.
Screening COc1ccc(CNc2ccc3c(c2)ncn3-c2ccc(C)cc2)cc1 returned CBX7 AlphaScr 0.27*.
For CN(C)S(=O)(=O)c1ccc(C(=O)Nc2c(C(N)=O)oc3ccccc23)cc1 the results were CBX7 AlphaScr 1.1.
Screening COc1ccc(NC(=O)CSc2nnc(CNC(=O)c3c(F)cccc3Cl)o2)c(OC)c1 returned CBX7 AlphaScr 0.86.
For COCCN(CCOC)S(=O)(=O)c1ccc(C(=O)Nc2nnc(-c3cccc(OC)c3)o2)cc1 the results were CBX7 AlphaScr 0.95.
Cc1cc(N2CCN(c3ncccn3)CC2)nc2ccc(NC(=O)c3ccccc3F)cc12 was read as CBX7 AlphaScr 1.1.
COc1cccc(NC(=O)C(NS(=O)(=O)c2cccs2)C(C)C)c1 (stereo unspecified) was read as CBX7 AlphaScr 1.1.
CCCn1c(C2CC(=O)N(c3cccc(C)c3C)C2)nc2ccccc21 (stereo unspecified) was read as CBX7 AlphaScr 0.99.
Cc1cccc(Nc2nc(-c3ccccn3)cs2)c1 was read as CBX7 AlphaScr 0.16*.
For CCOC(=O)c1cnc2c(C(F)(F)F)cccc2c1Nc1ccc(NC(C)=O)cc1 the results were CBX7 AlphaScr 0.86.
`CCNC(=O)CC1Sc2ccccc2NC1=O` (stereo unspecified) gave CBX7 AlphaScr 0.91.
`COc1ccc(-c2csc(Nc3ccc(S(N)(=O)=O)cc3)n2)cc1C` gave CBX7 AlphaScr 0.55.
Cc1nnc(NC(=O)c2ccc(S(=O)(=O)N(C)C)cc2)o1 was read as CBX7 AlphaScr 0.012*.
COc1ccc(CC(=O)Nc2c3c(nn2-c2ccc(F)cc2)CSC3)cc1 was read as CBX7 AlphaScr 0.97.
For COc1ccc(-c2nnc(NC(=O)c3ccc(S(=O)(=O)N4CCCC(C)C4)cc3)o2)cc1 (stereo unspecified) the results were CBX7 AlphaScr 0.73.
For Cc1ccc(C(NC(=O)C(C)C)c2cc(Cl)c3cccnc3c2O)cc1 (stereo unspecified) the results were CBX7 AlphaScr 0.63.
`Cc1c(C(=O)N2CCC(C)CC2)sc2ncn(CC(=O)N3CCCCC3)c(=O)c12` gave CBX7 AlphaScr 1.
Screening COC(=O)c1c[nH]n2c(NC3CCCCC3)c(-c3ccc(F)cc3)nc12 returned CBX7 AlphaScr 0.55.
Screening COc1cccc(OC)c1C(=O)Nc1ccc(S(=O)(=O)Nc2nccs2)cc1 returned CBX7 AlphaScr 1.
CCC(CC)NCc1oc2ccc(Cl)cc2c1-c1ccc(OC)cc1 was read as CBX7 AlphaScr 0.96.
Cc1cc(C)cc(NC(=O)c2cnc3scc(C)n3c2=O)c1 was read as CBX7 AlphaScr 1.1.
COc1ccccc1NC(=O)Cn1ncc2c1-c1cc(C)ccc1OC2 was read as CBX7 AlphaScr 1.
COc1ccc(-n2cnc3cc(NS(=O)(=O)c4ccccc4)ccc32)cc1 was read as CBX7 AlphaScr 0.77.
